This note sets out measurements from PubChem BioAssay AID1259415 (National Center for Advancing Translational Sciences (NCATS), 2018).

SMILES strings stand for the structures. About 18,000 (4.4%) of roughly 410,000 compounds were called active. Another 7% or so got no clear call; they are omitted. The full list was thinned out, with actives kept by preference. A number with no mark means an inactive call. No stated cut-off is given here; in the data, active means activity change below about -60%; inconclusive means no clear call, values can overlap the other calls; inactive means above about -39%.
On the % scale 0 is the no-effect control and ±100 the full control effect.

The nature of this experiment: qHTS Assay for inhibitors of the human cytomegalovirus (HCMV). To be noted: HFF cells, HCMV-luciferase reporter, 72 h; at 57.5 µM; hits give low values. A digest of the protocol: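 HFF cells seeded 16 h at 37C, treated with compounds, infected with luciferase-reporter HCMV at MOI 1 PFU/cell; luciferase read at 72 h post infection, normalized to buffer-only and Salinomycin controls.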
For `CC(c1ccccc1)n1c(NCCCn2ccnc2)nc2c1c(=O)[nH]c(=O)n2C` (centres undefined), the activity change, negative = inhibition was 97.4%. Next, `COc1ccc(C(=O)Nc2cccc(C(=O)OCc3cc(=O)n4c5c(sc4n3)CCCC5)c2)cc1`: -36%; `Cc1nnc(N2CCC(C(=O)Nc3ccc(F)cc3)CC2)c2nn(-c3ccc(Cl)cc3)c(C)c12`: -83.4% (active); `O=C(CSc1ccccn1)N1CCN(S(=O)(=O)c2ccc(Cl)cc2)CC1`: -33.6%. With `CC1C(c2ccccc2)=[N+]([O-])C2(CCCC2)N1O` (centres undefined) the figure was 21.7%; with `Cc1ccccc1NC(=O)C1CCCN(C(=O)NCc2ccccc2)C1` (centres undefined), -18.4%. With `CCC(Cc1ccccc1)NS(=O)(=O)c1ccc2c(c1)NC(=O)CS2` (centres undefined) the figure was -70.6% (active). Consider `N#C/C(=C(/O)COC(=O)COc1ccc(Cl)cc1)c1nc2ccccc2[nH]1`, for which the activity change, negative = inhibition is -101% (active). As to `Cc1ccc(NC(=O)Cn2cnc3nc4c(cc3c2=O)CCCC4)cc1Cl`, the activity change, negative = inhibition is 19.1%. As for `COc1cccc(CNc2nc(C(F)(F)F)nc3ccccc23)c1`, the activity change, negative = inhibition is -73.3% (active). As for `O=c1nc(N2CCOCC2)nc2n1CCO2`, the activity change, negative = inhibition is -26.3%. Next, `COc1cccc(C(=O)NC2(C(F)(F)F)C(=O)Nc3c2c(=O)[nH]c(=O)n3-c2ccc(C)cc2)c1` (centres undefined): 23.5%. With `COCC(C)N=CC1=C(O)CC(C)(C)CC1=O` (centres undefined) the figure was 36.9%; with `COc1cccc(N2CCN(C(=O)CCCCCn3c(=O)[nH]c4ccccc4c3=O)CC2)c1`, -7.41%; with `Cc1cc(-c2n[nH]c(=S)n2/N=C/C(Br)=C/c2ccccc2)n[nH]1`, -95% (active). Regarding `COC(=O)c1c(C)[nH]c(C(=O)/C=C/c2ccc(Cl)cc2)c1C`, the activity change, negative = inhibition was -85.4% (active).

On to `CCCNC(=O)CCC(=O)N1Cc2ccccc2Oc2ncccc21`, for which the activity change, negative = inhibition is 2.27%. With `CCC(C)N(C(=O)COC(=O)C1C(C(=O)OC)=C(C)NC(C)=C1C(=O)OC)C1CCS(=O)(=O)C1` (centres undefined) the figure was -15.8%; with `Cc1cc(OCC(=O)NCC2(N(C)C)CCCCC2)cc(C)c1Cl`, -11.2%; with `COc1cc(OC)cc(C(=O)Nc2nnc(SCC(=O)NCC3CCCO3)s2)c1` (centres undefined), -2.96%. As to `COCCn1c(=S)[nH]c2cc(C(=O)NCCc3ccc(OC)c(OC)c3)ccc2c1=O`, the activity change, negative = inhibition was 29.3%. Next, `O=C(Oc1ccc(-c2nnco2)cc1)c1ccc(F)c(S(=O)(=O)N2CCOCC2)c1`: 34.8%; `Cc1nc2c(c(C)nn2-c2ccccc2)c(C)c1CCC(=O)NCCc1ccc(Cl)cc1`: -1.35%. Next, `CCCNC(=O)C(CC)n1nc(CC)n2c(cc3oc(C)cc32)c1=O` (centres undefined): -16.8%; `Cc1ccc2nc(CNC(=O)c3ccccc3)[nH]c2c1`: 61%. Next, `COCC(C)n1c(C)cc(C(=O)COc2ccc(C)nc2[N+](=O)[O-])c1C` (centres undefined): -71.3% (active); `Cn1c(=O)c2c(nc(NCc3ccccc3)n2CC(N)=O)n(C)c1=O`: -13.4%; `CCCCOc1ccc(Cl)cc1CSc1nncn1N`: -20.2%.

As for `Cc1ccc(N2C(=O)C3C4C=CC(CC4)C3C2=O)cc1Cl` (centres undefined), the activity change, negative = inhibition was 2.41%. As for `COc1cccc(C(=O)N2CCC(n3nccc3NC(=O)C3CCOC3)CC2)c1` (centres undefined), the activity change, negative = inhibition was -18.9%. With `CCn1c(/C=C/c2ccc([N+](=O)[O-])o2)nc2ccccc2c1=O` the figure was -99.1% (active). Next, `Cc1cccc(NC(=O)N2CCN(C)c3ncccc32)c1C`: 12%. With `CCOc1ccc(CNC(=O)c2cccc(Nc3nc4ccccc4n4nnnc34)c2)cc1OC` the figure was -17.1%; with `O=S(=O)(c1cccc2nonc12)N1CCN(c2cccc(Cl)c2)CC1`, -25.7%; with `CCCc1nc2scc(-c3ccc(C)cc3)c2c(=O)n1N`, -13.5%.

For the molecule `CCOc1ccccc1-n1c(SCC(=O)NCc2ccco2)nnc1-c1ccncc1`, the activity change, negative = inhibition is 24.1%.

In the case of `O=C(NCc1ccccc1)C(=O)NCC(c1ccco1)S(=O)(=O)c1ccc(Cl)cc1` (centres undefined), the activity change, negative = inhibition is -24.1%. With `Nc1[nH]c(C(=O)c2ccccc2)c(-c2ccc(Br)cc2)c1C(=O)NC1CC1` the figure was -20.4%. Regarding `CCn1cc(C(=O)OCC(=O)Nc2cc(C)cc(C)c2)c(=O)c2ccc(C)nc21`, the activity change, negative = inhibition is -39.2%. As to `CCCNC(=S)N1CCC(NC(=O)C23CC4CC(CC(C4)C2)C3)CC1`, the activity change, negative = inhibition was 20%. Take `O=C(CN1CCN(Cc2ccc(F)cc2Cl)C1=O)NCc1cccs1`: the activity change, negative = inhibition was -20.5%. With `CC(Nc1ccc(-c2nc(-c3ccco3)no2)cc1[N+](=O)[O-])c1ccccc1` (centres undefined) the figure was 41.2%; with `CC(=O)NC(CC(=O)Nc1ccc(S(=O)(=O)N2CCOCC2)cc1)c1ccccc1` (centres undefined), 0%. As for `Cc1ccccc1Nc1nn2c(=O)c3ccc(C(=O)NCCc4ccc(Cl)cc4)cc3nc2s1`, the activity change, negative = inhibition is -8.87%. Next, `COc1cc2c(=O)c(S(=O)(=O)c3ccc(C(C)C)cc3)cn(Cc3ccccc3C)c2cc1OC`: 23.6%; `COc1ccc2c(C)c(CCC(=O)NCc3ccc(OC)c(OC)c3)c(=O)oc2c1`: -7.55%; `Brc1ccc2ncnc(NCc3cccnc3)c2c1`: -65.9% (active). With `CC(=O)N1CCc2c(sc(NC(=O)CCS(=O)(=O)c3ccccc3)c2C#N)C1` the figure was -99.8% (active); with `Cc1cccc(N2CCN(C(=O)Cn3ncc4c5ccccc5n(C)c4c3=O)CC2C)c1` (centres undefined), 17.6%; with `O=c1cc2nc(-c3ccccc3)nc(SCCOc3ccc(Cl)cc3)n2[nH]1`, 5.21%. Next, `CC1(C(=O)NS(=O)(=O)c2cccs2)CCN1C(=O)Cc1ccc(-c2ccccc2)cc1` (centres undefined): -1.93%; `CC(=O)Nc1cc(-c2ccc(N3CCN(C)CC3)cc2)cn2c(-c3ccc(F)cc3)cnc12`: -75.2% (active).

Turning to `C=CCn1c(SCC(N)=O)nnc1-c1cc2c(s1)CCC(CC)C2` (centres undefined), the activity change, negative = inhibition is -11.3%.

`COC(=O)c1c(NC(=O)CN2CCN(S(=O)(=O)c3ccccc3[N+](=O)[O-])CC2)sc2c1CCC(C)C2` (centres undefined): the activity change, negative = inhibition is -60.3% (active). Next, `COc1ccc(OCC(=O)Nc2cccc(C(=O)OCc3cc(=O)n4nc(C)sc4n3)c2)cc1`: 47.5%; `CCOC(=O)C1CCN(c2ncnc3c2c(-c2ccccc2)cn3-c2cccc(C)c2)CC1`: -35.2%. With `CC(C)NC(=O)c1nn(-c2ccccc2F)nc1CO` the figure was -26.3%. With `COC(=O)CC1=NN(c2nc(C)cc(C)n2)C(=O)C1` the figure was -72.6% (active); with `CCN(CC)c1ccc(NC(=O)Cn2nc3c(cc2=O)CCCC3)c(C)c1`, -12.7%.

For `Cc1cc2c(cc1C)C(c1cccc(OC(C)C)c1)CC(=O)N2` (centres undefined), the activity change, negative = inhibition was -38.7%. Next, `COc1ccc(CCNC(=O)C(=O)NCC(c2ccco2)S(=O)(=O)c2cccs2)cc1OC` (centres undefined): 0.563%. With `Cc1ccc(-c2onc(C)c2C)cc1S(=O)(=O)Nc1ccccn1` the figure was 52.8%; with `Cc1ccc(CS(=O)(=O)CCC(=O)NC2CC2)cc1`, -21.8%; with `COc1ccccc1CNS(=O)(=O)c1ccc2c(c1)NC(=O)CS2`, -16.2%. With `O=C(CN1CCCCCC1)Nc1ccc(Br)cc1Br` the figure was 32.3%; with `Cc1cc(C)cc(-n2ccnc2SCC(=O)Nc2nc3ccccc3s2)c1`, -5.53%; with `CCc1ccc2oc(=O)cc(CN3CCCCC3C)c2c1` (centres undefined), -19%.

With `O=C1Nc2cc(Cl)c(Cl)cc2N(O)N1c1ccccc1Cl`, the activity change, negative = inhibition was -10%. With `CN(CC(=O)NCCN1CCOCC1)S(=O)(=O)c1ccc(F)cc1` the figure was -13.5%. With `COc1ccc(NS(=O)(=O)c2ccc(NC(C)=O)cc2)cc1OC` the figure was -79.8% (active); with `CCSc1nnc2c(n1)OC(c1ccc(OCC(=O)O)cc1)Nc1ccccc1-2` (centres undefined), 33.3%.

For the molecule `CN(c1cccc(NC(=O)c2ccc(CN3CCc4ccccc4C3)cc2)c1)S(C)(=O)=O`, the activity change, negative = inhibition was -74.1% (active).

`CN(Cc1ccccc1)C(=O)c1cn(C)c2ccc(S(=O)(=O)N3CCCCC3)cc2c1=O`: the activity change, negative = inhibition was -4.78%. Next, `Cn1cccc1Cc1nnc(SCC(=O)NCc2ccc3c(c2)OCO3)n1CCc1ccccc1`: -7.07%; `CCc1nc2c(cnn2-c2ccc(C)cc2)c(=O)n1-c1ccc(C)cc1`: -37.2%; `CN(C(=O)COC(=O)CNC(=O)C12CC3CC(CC(C3)C1)C2)c1ccccc1`: 5.66%. With `CCOC(=O)c1[nH]c2c(c1-c1ccccc1)C(=O)CC(c1ccc(Cl)cc1)C2` (centres undefined) the figure was -60.6% (active); with `Cc1ccc(-c2cnc(C3CC3)o2)cc1S(=O)(=O)Nc1cccc(C)c1C`, -35%; with `CCOc1ccc(S(=O)(=O)NCCC(=O)NNC(=O)c2ccc(F)cc2)cc1`, 70.6%.

As for `Cc1ccccc1C(=O)Nc1cc(C)c(O)c(-c2nc3ccccc3o2)c1`, the activity change, negative = inhibition is -13.9%.

With `O=C(NC1CCC(O)CC1)c1ccc(S(=O)(=O)NCc2ccco2)cc1` (centres undefined), the activity change, negative = inhibition is -14.7%. Next, `Cc1ccc2nc(COc3cccc(NC(=O)c4cccc(Cl)c4)c3)cc(=O)n2c1`: 9.28%; `COc1ccc(CCNC(=O)CCc2c(C)nc3c(c(C)nn3-c3ccc(C)c(C)c3)c2C)c(OC)c1OC`: 22.2%. Next, `COc1cc(-n2c(C)nc3cc(C(=O)NCc4ccco4)ccc32)cc(OC)c1OC`: 17.2%; `CC1CCN(S(=O)(=O)c2ccc3c(c2)N(CC(=O)NCCc2ccccc2)C(=O)CO3)CC1`: -11.1%; `COc1cccc(N2CCN(c3ccc4nnc(CCC(=O)N5CCN(C)CC5)n4n3)CC2)c1`: -14.4%. Next, `Cc1nc2c(-c3ccc(F)cc3)c(C)nn2c(C)c1CCC(=O)N1CCN(c2ccccn2)CC1`: -68.5% (active); `C=CCSc1nsc(NC(=O)Nc2cccc(C(C)=O)c2)n1`: -101% (active); `CCOC(=O)c1cc2cc(OC)ccc2n1C1CCN(C)CC1`: -32.2%.
